Test results published in ChEMBL document CHEMBL3988442, “University of Dundee, Small-Polar-MMV Screening Library” (2021).
The campaign covered roughly 48,000 compounds. About 13,000 (27%) showed an effect of 50% or more. This is one part of the list.

Test system: Wolbachia pipientis
Test: Anti-Wolbachia Cell-Based Screen
Type: functional
Parameters: scale not given: in the data most compounds retested in dose-response had high values
Details: 5 µM

Going from `CCCc1noc(CCC(=O)N2CCN(C)CC2c2ccccc2)n1` (stereo unspecified) to `CC(C)c1nnc(NC(=O)N2CCN(C)CC2c2ccccc2)s1` (stereo unspecified), the “Percent Effect” value falls from 7.741% to 2.354%.

Going from `O=C(NCC1SCCc2ccccc21)c1cscn1` (stereo unspecified) to `O=C(c1cscn1)N1C[C@H]2CCC[C@@]2(COCc2ccccn2)C1`, the “Percent Effect” value rises from 1.343% to 128%.

First: N#Cc1cnc(NCCCN2C(=O)COc3ccccc32)c(Cl)c1
Second: Cc1cc(NC(=O)N2CCCC(CO)C2)nn1-c1ccccc1Cl (stereo unspecified)
The “Percent Effect” value of the first is higher: 9.033% for the first, 6.236% for the second.

Going from `CCOc1cccc(CNC(=O)NC2CC=CC2)c1OC(F)F` to `COc1ccc(OC)c(CN(C(=O)c2ccc(C)[nH]c2=O)C2CC2)c1`, the “Percent Effect” value falls from 3.017% to -3.072%.

Compared with `Cc1n[nH]cc1CNC(C)c1cccc(N2CCCC2=O)c1.Cl` (stereo unspecified), `Cc1cccc(-c2noc(CN3CCC(N4CCNC4=O)CC3)n2)c1` is lower in “Percent Effect” value: 3.207% for the first, 0.5199% for the second.

Going from `Cc1cccc(COC[C@@]23CCC[C@@H]2CN(C(=O)Cc2ccco2)C3)n1` to `O=C(Cc1ccco1)N1C[C@H]2CCC[C@@]2(COCc2cccnc2)C1`, the “Percent Effect” value falls from 13.36% to -4.256%.

First: Cc1ccc(C(=O)N2C[C@H]3CCC[C@@]3(COCc3cccnc3)C2)s1
Second: O=C(Cc1ccsc1)N1C[C@H]2CCC[C@@]2(COCc2ccccn2)C1
The “Percent Effect” value of the first is lower: -11.48% for the first, 101.3% for the second.

Going from `CCc1ncc(C(=O)N2CCCC2Cn2cccn2)s1` (stereo unspecified) to `CCc1ncc(C(=O)N2CCCCC2Cn2cccn2)s1` (stereo unspecified), the “Percent Effect” value falls from 101.3% to -1.613%.

Going from `NC(=O)c1csc(C(=O)N2CCCCC2Cn2cccn2)c1` (stereo unspecified) to `NC(=O)c1ccc(C(=O)N2CCCCC2Cn2cccn2)s1` (stereo unspecified), the “Percent Effect” value rises from -5.921% to 92.92%.

Compared with `O=C(c1cnc(C2CC2)s1)N1CCCCC1Cn1cccn1` (stereo unspecified), `O=C(c1cnc(C2CC2)s1)N1CCCC1Cn1cccn1` (stereo unspecified) is higher in “Percent Effect” value: 5.861% for the first, 124.9% for the second.

Going from `c1ccc2c(c1)CC(n1ccnc1-c1cc3n(n1)CCNC3)CO2` (stereo unspecified) to `O=C1NCCN1C1CCN(c2ccnc(-c3ccccc3)n2)CC1`, the “Percent Effect” value rises from 0.8243% to 10.01%.

Compared with `O=C(CC[C@@H]1CCCN2CCCC[C@H]12)NCCc1nc(O)cc(O)n1`, `O=C(Cc1ccsc1)NCC1OCCc2cn(CC3CC3)nc21` (stereo unspecified) is higher in “Percent Effect” value: -15.21% for the first, -4.734% for the second.

Going from `N#Cc1ccnc(N2CCN(CC(O)c3cccc(F)c3)CC2)c1` (stereo unspecified) to `N#Cc1cccnc1Nc1ccc(N2CCC(C(N)=O)CC2)cc1`, the “Percent Effect” value falls from -9.554% to -22.12%.

First: CC(C)Cc1nc(CN2CCC(N3CCN(C)C3=O)CC2)no1
Second: CN1CCN(C2CCN(Cc3nc(-c4ccoc4)no3)CC2)C1=O
The “Percent Effect” value of the first is lower: -0.1019% for the first, 101.9% for the second.

Going from `O=C1NCCN1C1CCN(Cc2nc(-c3ccoc3)no2)CC1` to `O=C1NCCN1C1CCN(Cc2nc(-c3ccsc3)no2)CC1`, the “Percent Effect” value rises from 0.168% to 100.1%.

Compared with `Fc1ccc(-c2noc(CN3CCC(c4cc[nH]n4)CC3)n2)cc1`, `Cc1ccc(-c2noc(CN3CCC(c4ccn[nH]4)CC3)n2)cc1` is higher in “Percent Effect” value: -73.45% for the first, -38.16% for the second.

Going from `O=C1NCCN1C1CCN(Cc2nc(-c3ccccc3)no2)CC1` to `Cc1ccccc1-c1noc(CN2CCC(N3CCNC3=O)CC2)n1`, the “Percent Effect” value falls from 96.78% to 89.22%.

First: Cc1ccc(-c2noc(CN3CCC(N4CCNC4=O)CC3)n2)cc1
Second: O=C1NCCN1C1CCN(Cc2nc(-c3ccc(F)cc3)no2)CC1
The “Percent Effect” value of the first is lower: 76.33% for the first, 108.3% for the second.

Going from `c1ccc(-c2noc(CN3CCC(c4ccn[nH]4)CC3)n2)cc1` to `Cc1ccccc1-c1noc(CN2CCC(c3ccn[nH]3)CC2)n1`, the “Percent Effect” value falls from 3.848% to -44.64%.

Compared with `CCN1CCN(C2CCN(Cc3nc(-c4ccoc4)no3)CC2)C1=O`, `c1cc(C2CCN(Cc3nc(-c4ccsc4)no3)CC2)[nH]n1` is lower in “Percent Effect” value: -10.87% for the first, -22.06% for the second.

Compared with `N#Cc1ccccc1OCCN1CCn2c(nnc2C2CC2)C1`, `Cc1ccccc1-c1noc(CN2CCn3c(nnc3C3CC3)C2)n1` is higher in “Percent Effect” value: -2.907% for the first, 9.498% for the second.

First: c1cnn(CC2CN(Cc3nc(-c4ccsc4)no3)CCO2)c1 (stereo unspecified)
Second: CN(C)S(=O)(=O)N1CC(c2nc(-c3ccsc3)no2)C1
The “Percent Effect” value of the first is lower: -8.782% for the first, -5.352% for the second.

Going from `COCCN1CC2(CCCN(c3ncnc4[nH]cnc34)C2)CCC1=O` (stereo unspecified) to `COCCn1cc2c(n1)C(CNS(C)(=O)=O)OCC2` (stereo unspecified), the “Percent Effect” value rises from 2.898% to 95.37%.

Going from `Cc1noc(C2CN(S(C)(=O)=O)Cc3ccnn3C2)n1` (stereo unspecified) to `CN(C)c1nccc(C2CN(S(C)(=O)=O)C2)n1`, the “Percent Effect” value rises from -9.743% to 62.66%.

Compared with `CN(C)S(=O)(=O)N1CCN(c2nccc(C(F)(F)F)n2)CC1`, `Cc1nccc(C2CN(S(=O)(=O)N(C)C)C2)n1` is higher in “Percent Effect” value: -20.82% for the first, 92.05% for the second.

Going from `CS(=O)(=O)N1CC(c2ncn3ccccc23)C1` to `CS(=O)(=O)NCC1OCCc2cn(CC3CC3)nc21` (stereo unspecified), the “Percent Effect” value falls from 16% to -2.199%.

Going from `COCCn1cc2c(n1)C(CNC(=O)c1cc(C)[nH]c1C)OCC2` (stereo unspecified) to `Cc1cc(C(=O)NCC2OCCc3cn(CC4CC4)nc32)c(C)[nH]1` (stereo unspecified), the “Percent Effect” value rises from 94.61% to 99.34%.

First: O=C(NCC1OCCc2cn(CC3CC3)nc21)c1ccsc1 (stereo unspecified)
Second: CS(=O)(=O)CC(=O)NCC1OCCc2cn(CC3CC3)nc21 (stereo unspecified)
The “Percent Effect” value of the first is lower: -6.452% for the first, -2.36% for the second.

Going from `CCS(=O)(=O)NCC1OCCc2cn(CCOC)nc21` (stereo unspecified) to `Cn1cc2c(n1)C(CNC(=O)Cc1ccsc1)OCC2` (stereo unspecified), the “Percent Effect” value rises from -0.9126% to 6.682%.

First: COCc1nnc(NC(=O)CN2C(=O)c3ccccc3NC2C(C)C)s1 (stereo unspecified)
Second: CC(C)c1nnc(NC(=O)CN2C(=O)c3ccccc3NC2C(C)C)s1 (stereo unspecified)
The “Percent Effect” value of the first is higher: 107.7% for the first, 94.59% for the second.

First: CCC(=O)Nc1nnc(CCOc2cccc(OC)c2)s1
Second: CCC(=O)Nc1nnc(CCCOc2ccccc2)s1
The “Percent Effect” value of the first is higher: 0.4737% for the first, -6.738% for the second.

First: CC(C)c1nnc(NC(=O)N2CCCC2c2ccncc2)s1 (stereo unspecified)
Second: CCN1CCN(c2nc(C(C)C)nc3c(C)nn(CC)c23)CC1
The “Percent Effect” value of the first is higher: 0.4499% for the first, -2.933% for the second.

First: Cn1ccnc1CN1CCN2C[C@H](Oc3ccccc3)C[C@H]2C1.O=C(O)C(F)(F)F.O=C(O)C(F)(F)F
Second: CN(C)c1nccc(N(C)Cc2ncnn2C)n1
The “Percent Effect” value of the first is lower: -6.794% for the first, 4.507% for the second.
